Experimental data reported in the supplement of paper PMC9948646.

test system: gramicidin D channels in DC22:1PC lipid vesicles (bilayer-modifying potency); assay: initial Tl+ fluorescence quench rate relative to no-drug control (NormRate, gramicidin monomer-dimer shift) (ratio (fold of control)); higher = stronger bilayer-modifying effect (equilibrium shifted toward conducting dimers), active = 1.5 or more; details: 10 µM; lipid concentration 50 µM; temperature: 25 °C
Method: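 Stopped-flow fluorescence quench assay: ANTS-loaded DC22:1PC large unilamellar vesicles doped with gramicidin D (1:2000), 50 µM lipid, equilibrated 10 min with 10 µM drug (0.1% DMSO), mixed with Tl+ quench buffer at 25°C. Initial quench rate (Tl+ influx) was fitted with a modified stretched exponential and normalised to the no-drug control rate (NormRate); duplicates from two independent LUV preparations (triplicates for 7 drugs).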

Row | Compound | initial Tl+ fluorescence quench rate
1 | Cc1nn(C)cc1[C@H](C)Nc1nncc(-c2ccc(C(F)(F)F)cc2)n1 | 1.93 (active)
2 | CCOc1ccccc1C(=O)Nc1cccc(-c2nc3ncccn3c2C)c1 | 1.48 (inactive)
3 | Cc1cc(Nc2ccc(C(F)(F)F)cc2)n2ccnc2n1 | 1.05 (inactive)
4 | O=C(Nc1nnc(-c2ccc(Cl)s2)o1)c1ccc(Cl)s1 | 1.27 (inactive)
5 | CC[C@H](NC(=O)c1ccccc1NC(=O)c1ccc(C)cc1)C(=O)OC | 1.32 (inactive)
6 | O=C(NCc1cc(Cl)cc(Cl)c1)c1c(C(F)(F)F)nc2ccccn12 | 1.21 (inactive)
7 | CCCCOC(=O)Nc1cc2nc(C3CCCCC3)[nH]c2cc1N1CCCC1 | 1.33 (inactive)
8 | CC(=O)N(CCN(C(=O)c1ccc(F)cc1)c1ccccc1)c1ccccc1 | 1.14 (inactive)
9 | O=[N+]([O-])c1cn2c(n1)OC[C@@H](OCc1ccc(OC(F)(F)F)cc1)C2 | 1.38 (inactive)
10 | C[C@H](C(=O)Nc1ccc2oc(-c3ccncc3)nc2c1)c1ccccc1 | 1.09 (inactive)
11 | Cc1nc(-c2ccccn2)nc(NCCc2ccc(S(C)(=O)=O)cc2)c1Cl | 1.13 (inactive)
12 | c1cc(C2=NCCN2)cc(-c2cc(-c3ccc(C4=NCCN4)cc3)no2)c1 | 1.17 (inactive)
13 | O=C(NCc1nnc2n1CCCCC2)c1ccc(-c2ccc(F)cc2)o1 | 1.08 (inactive)
14 | [H]/N=C(\Nc1ccc(Cl)cc1)Nc1nc(C)cc(NCCc2ccccc2)n1 | 3.21 (active)
15 | CCc1nc2ccc(Cl)cn2c1C(=O)NCc1ccc(N2CCC(c3ccc(OC(F)(F)F)cc3)CC2)cc1 | 1.09 (inactive)
16 | COc1ccc(-c2cnc3ccc(NCc4ccc(S(N)(=O)=O)cc4)nn23)cn1 | 1.24 (inactive)
17 | CCCS(=O)(=O)N1CCC(CO)(Cc2ccccc2C(F)(F)F)CC1 | 1.62 (active)
18 | CN1CCC(NCc2cccc(-c3ccc(S(=O)(=O)NCc4ccccc4)cc3)c2)CC1 | 1.94 (active)
19 | COC(=O)c1c(NC(=O)c2c(F)c(F)c(F)c(F)c2F)sc2c1CCCCC2 | 1.72 (active)

Row | Compound | initial Tl+ fluorescence quench rate
20 | O=C(NC1CC1)c1ccc(CSCc2ccccc2Cl)o1 | 1.35 (inactive)
21 | O=C([C@@H](c1ccc(Cl)cc1)c1cccnc1)N1CCN(c2ccc(C(F)(F)F)cc2)CC1 | 10.5 (active)
22 | N#Cc1ccc(-c2ccc(OCC(N)=O)cc2)cc1 | 1.06 (inactive)
23 | CCn1ncc2c(NC3CCOCC3)c(CNC(=O)c3ccnn3C)c(C)nc21 | 1.07 (inactive)
24 | Cc1ccc(C(=O)Nc2ccc(S(=O)(=O)O)c3cc(S(=O)(=O)O)cc(S(=O)(=O)O)c23)cc1NC(=O)c1cccc(NC(=O)Nc2cccc(C(=O)Nc3cc(C(=O)Nc4ccc(S(=O)(=O)O)c5cc(S(=O)(=O)O)cc(S(=O)(=O)O)c45)ccc3C)c2)c1 | 2.56 (active)
25 | CN1CCN(c2nccc3[nH]c(-c4cccc(F)c4)cc23)CC1 | 1.1 (inactive)
26 | Nc1ncnc2c1c(Cc1cccc3ccccc13)nn2CC1CCNCC1 | 1.15 (inactive)
27 | O=C(NCCN1CCCC1)c1cc(NCCCCN2CCC(F)(F)CC2)nc2ccc(Cl)cc12 | 1.92 (active)
28 | COc1cc(NC(=O)Cc2nn(C)c(=O)c3ccccc23)ccc1Cl | 1.11 (inactive)
29 | Clc1ccc(Cl)c(CO[C@H]2CCCC[C@@H]2n2ccnc2)c1 | 1.09 (inactive)
30 | Cc1ccc2[nH]c3c(NCCN(C)C)ncnc3c2c1 | 1.05 (inactive)
31 | CC1(C)Cc2c(c(N3CCOCC3)nc3snc(Br)c23)CO1 | 1.26 (inactive)
32 | CCc1ccc([C@@H]2C[C@H](C(F)(F)F)n3ncc(C(=O)NCc4ccc(OC)cc4)c3N2)cc1 | 4.55 (active)
33 | CCOC(=O)c1noc(N)c1-c1ccccc1 | 1.03 (inactive)
34 | CCc1ccccc1-n1c(C)cn2c3c(=O)n([C@@H](C(=O)OC)C(C)C)c(=O)n(C)c3nc12 | 1.2 (inactive)
35 | Cc1nn2c(O)c3c(nc2c1-c1ccc(F)cc1)CCCC3 | 1.07 (inactive)
36 | Cc1ccc(NC(=O)C[C@@H]2COc3ccccc3O2)cc1Cl | 2.24 (active)
37 | COc1ccc(N(CCc2cccc(C)n2)C(C)=O)cc1 | 1.04 (inactive)
38 | CNc1snc(C)c1C(=O)NCCOc1ccc(OC)cc1 | 1.06 (inactive)
